{"source": "PubChem BioAssay (Tox21)", "note": "The source made the active and inactive calls. Calls follow the shape of the dose curve; as a rule, active = well fitted activation curve with a large enough effect in the repeat runs; inconclusive = weak or mixed curves; inactive = flat fitted curve, though single readings scatter.", "data": [{"target": "KiSS-1 receptor (Homo sapiens) (UniProt Q969F8)", "sequence (Q969F8 whole entry, looked up)": "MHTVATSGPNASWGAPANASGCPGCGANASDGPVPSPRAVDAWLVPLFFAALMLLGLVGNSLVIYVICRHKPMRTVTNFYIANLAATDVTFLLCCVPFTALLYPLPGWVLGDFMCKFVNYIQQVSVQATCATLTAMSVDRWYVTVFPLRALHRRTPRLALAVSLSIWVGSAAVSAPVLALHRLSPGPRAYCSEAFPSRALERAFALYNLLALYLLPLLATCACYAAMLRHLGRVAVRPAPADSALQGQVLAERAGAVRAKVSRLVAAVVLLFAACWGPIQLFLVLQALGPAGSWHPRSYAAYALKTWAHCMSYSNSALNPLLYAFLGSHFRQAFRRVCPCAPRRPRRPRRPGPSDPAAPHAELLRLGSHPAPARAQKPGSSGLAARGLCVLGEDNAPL", "experiment": "Human kisspeptin (KISS1R) small molecule agonists, calcium flux assay in KISS1R-HEK293 cells (AID 1920064)", "conditions": "KISS1R-HEK293, calcium flux fluorescence, agonist; series mostly up to 76.8 µM", "outline": "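Concentration-response testing used 15 concentrations in triplicate on human KISS1R-expressing HEK293 cells. Calcium-dependent fluorescence (Ex/Em 480/540) was followed kinetically for 3 min after compound transfer.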", "values": [{"smiles": "Cc1cc(C)c(NC(=O)CN(CC(=O)O)CC(=O)O)c(C)c1Br", "outcome": "inactive"}, {"smiles": "CC(=O)c1c(C)cc(C(C)(C)C)cc1C", "outcome": "inactive"}, {"smiles": "O=C(O)Cc1c(Cl)ccc(Cl)c1Cl", "outcome": "inactive"}, {"smiles": "COc1ccc(C2C(=O)c3ccccc3C2=O)cc1", "outcome": "inactive"}, {"smiles": "CCCCCc1ccco1", "outcome": "inactive"}, {"smiles": "O=c1cc(-c2ccccc2)oc2ccc3ccccc3c12", "outcome": "inactive"}, {"smiles": "CN(CCOc1ccc(NS(C)(=O)=O)cc1)CCc1ccc(NS(C)(=O)=O)cc1", "outcome": "inactive"}, {"smiles": "CN(C)CCc1c[nH]c2ccc(C[C@H]3COC(=O)N3)cc12", "outcome": "inactive"}, {"smiles": "Cc1ncc(CO)c(C=O)c1O", "outcome": "inactive"}, {"smiles": "CCOC(=O)COc1cc(-n2ncc(C(F)(F)F)c(C)c2=O)c(F)cc1Cl", "outcome": "inactive"}, {"smiles": "Oc1ccc(-c2ccc(O)cc2)cc1", "outcome": "inactive"}, {"smiles": "CN1CCN(C2=Nc3ccccc3Sc3ccc(Cl)cc32)CC1", "outcome": "inactive"}, {"smiles": "Cc1cccc([N+](=O)[O-])c1C(=O)O", "outcome": "inactive"}, {"smiles": "c1ccc(C(O[C@H]2CCCN(CCc3ccc4c(c3)OCO4)C2)c2ccccc2)cc1", "outcome": "inactive"}, {"smiles": "CC(CCc1ccc(O)cc1)NCCc1ccc(O)c(O)c1", "note": "(stereo not drawn)", "outcome": "inactive"}, {"smiles": "CCC(C)CCCC(C)(C)O", "note": "(stereo not drawn)", "outcome": "inactive"}, {"smiles": "CCCCCCOC(=O)CCCCC(=O)OCCCCCC", "outcome": "inactive"}, {"smiles": "CCOc1ccc(NC(=O)OC(C)C)cc1OCC", "outcome": "inactive"}, {"smiles": "CC(C)C(=O)OCc1ccccc1", "outcome": "inactive"}, {"smiles": "C[C@@]12C(=O)OC(=O)[C@]1(C)C1CCC2O1", "outcome": "inactive"}, {"smiles": "CN(C)[C@@H]1C(=O)C(C(=O)NCN2CCCC2)=C(O)[C@@]2(O)C(=O)C3=C(O)c4c(O)cccc4[C@@](C)(O)C3C[C@@H]12", "note": "(stereo partly drawn)", "outcome": "inactive"}, {"smiles": "CC(=O)OC1CCCCC1", "outcome": "inactive"}, {"smiles": "CCCCCCCCOC(C)=O", "outcome": "inactive"}, {"smiles": "CCOC(=O)C(C)(C)C", "outcome": "inactive"}, {"smiles": "CCCCCCCCN(C)CCCCCCCC", "outcome": "inactive"}, {"smiles": "COc1cc2nc(Cl)nc(N)c2cc1OC", "outcome": "inactive"}, {"smiles": "CCCN(CCC)c1c([N+](=O)[O-])cc(C(F)(F)F)c(N)c1[N+](=O)[O-]", "outcome": "inactive"}, {"smiles": "CCN(CC)c1ccc(C=O)cc1", "outcome": "inactive"}, {"smiles": "COc1ccc(C)cc1[N+](=O)[O-]", "outcome": "inactive"}, {"smiles": "O=C1c2ccccc2C(=O)C1(O)O", "outcome": "inactive"}, {"smiles": "COC[C@H](c1ccc(C(F)(F)F)cc1)N1CCN(C2(C)CCN(C(=O)c3c(C)ncnc3C)CC2)C[C@H]1C", "outcome": "inactive"}, {"smiles": "CCOc1cccc(N)c1", "outcome": "inactive"}, {"smiles": "CCCCCCCCCCCC(C)=O", "outcome": "inactive"}, {"smiles": "CC(=O)Oc1ccc(C(C)=O)cc1", "outcome": "inactive"}, {"smiles": "CCOC(=O)CCC(=O)OCC", "outcome": "inactive"}, {"smiles": "C=CC(OCC)OCC", "outcome": "inactive"}, {"smiles": "CN1CCC[C@@H]1Cc1c[nH]c2ccc(CCS(=O)(=O)c3ccccc3)cc12", "outcome": "inactive"}, {"smiles": "CCCCCCCCCC(=O)OCC", "outcome": "inactive"}]}]}
